Assay: qHTS profiling for inhibitors of Plasmodium falciparum (HB3) proliferation (AID 743324);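 further: 100% = DMSO vehicle wells and 0% = artemisinin-treated control wells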
Details: Plasmodium falciparum HB3 blood-stage proliferation; at 28.7 µM (top of the series) unless noted
Method in brief: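 SYBR Green fluorescence (485 ex/535 em) of lysed cultures, incubated overnight at room temperature in the dark, quantifies parasite DNA. Infected erythrocytes at 0.3% parasitemia and 2.5% hematocrit were exposed 72 h; values normalized to DMSO and 0.29 uM artemisinin controls.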

Row | Compound | remaining proliferation (% of control), lower = more inhibition [%]
1 | CCCCN(CCCC)CCC(OC(=O)O[C@@H]1CCC[C@]2(C1)OOC1(O2)C2CC3CC(C2)CC1C3)c1cc2c(Cl)cc(Cl)cc2c2cc(C(F)(F)F)ccc12 (stereo partly specified) | 0.359
2 | CSc1cccc(NC(=O)CC[C@H]2O[C@@H]3O[C@]4(C)CC[C@H]5[C@H](C)CC[C@@H]([C@@H]2C)[C@@]35OO4)c1 | 0.997
3 | CCCCN(CCCC)CCC(OC(=O)O[C@H]1CCC[C@]2(C1)OOC1(O2)C2CC3CC(C2)CC1C3)c1cc2c(Cl)cc(Cl)cc2c2cc(C(F)(F)F)ccc12 (stereo partly specified) | 0.0614
4 | O=C1C(=O)c2ccccc2C(O)=C1C1CCC2(CC1)OOC1(O2)C2CC3CC(C2)CC1C3 (stereo unspecified) | 0.423
5 | C[C@H]1[C@@H](CCC(=O)Nc2ccc(F)cc2)O[C@@H]2O[C@]3(C)CC[C@@H]4[C@H](C)CC[C@@H]1[C@@]24OO3 | 0.121
6 | C[C@@H]1[C@@H](CC(C[C@H]2O[C@@H]3O[C@]4(C)CC[C@@H]5[C@H](C)CC[C@@H]([C@H]2C)[C@@]35OO4)C(=O)NCc2ccc(F)cc2)O[C@@H]2O[C@]3(C)CC[C@H]4[C@H](C)CC[C@@H]1[C@@]24OO3 (stereo partly specified) | 0.676
